Values without a mark were called inactive. Calls of active or inactive are those of the source.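 The calls were made as follows, unless noted: active = mean inhibition over 43.08%, the solvent-only control mean plus 3 SD; inactive = the rest.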
What was measured:
[1] = biological target: Nuclear receptor coactivator 3 (Homo sapiens) (UniProt Q9Y6Q9); experiment: NCOA3 GAL4-fusion reporter inhibition – cell-based, luminescence, quadruplicate, confirmation (AID 588792); settings: HEK293 GAL4-SRC3 luciferase reporter, at 3.6 µM, active compounds read high;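 also: 0% = DMSO treated cells and 100% = gossypol at 36 µM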
Sequence of Nuclear receptor coactivator 3 (Homo sapiens) (Q9Y6Q9 whole entry, looked up, the tested form may be a part): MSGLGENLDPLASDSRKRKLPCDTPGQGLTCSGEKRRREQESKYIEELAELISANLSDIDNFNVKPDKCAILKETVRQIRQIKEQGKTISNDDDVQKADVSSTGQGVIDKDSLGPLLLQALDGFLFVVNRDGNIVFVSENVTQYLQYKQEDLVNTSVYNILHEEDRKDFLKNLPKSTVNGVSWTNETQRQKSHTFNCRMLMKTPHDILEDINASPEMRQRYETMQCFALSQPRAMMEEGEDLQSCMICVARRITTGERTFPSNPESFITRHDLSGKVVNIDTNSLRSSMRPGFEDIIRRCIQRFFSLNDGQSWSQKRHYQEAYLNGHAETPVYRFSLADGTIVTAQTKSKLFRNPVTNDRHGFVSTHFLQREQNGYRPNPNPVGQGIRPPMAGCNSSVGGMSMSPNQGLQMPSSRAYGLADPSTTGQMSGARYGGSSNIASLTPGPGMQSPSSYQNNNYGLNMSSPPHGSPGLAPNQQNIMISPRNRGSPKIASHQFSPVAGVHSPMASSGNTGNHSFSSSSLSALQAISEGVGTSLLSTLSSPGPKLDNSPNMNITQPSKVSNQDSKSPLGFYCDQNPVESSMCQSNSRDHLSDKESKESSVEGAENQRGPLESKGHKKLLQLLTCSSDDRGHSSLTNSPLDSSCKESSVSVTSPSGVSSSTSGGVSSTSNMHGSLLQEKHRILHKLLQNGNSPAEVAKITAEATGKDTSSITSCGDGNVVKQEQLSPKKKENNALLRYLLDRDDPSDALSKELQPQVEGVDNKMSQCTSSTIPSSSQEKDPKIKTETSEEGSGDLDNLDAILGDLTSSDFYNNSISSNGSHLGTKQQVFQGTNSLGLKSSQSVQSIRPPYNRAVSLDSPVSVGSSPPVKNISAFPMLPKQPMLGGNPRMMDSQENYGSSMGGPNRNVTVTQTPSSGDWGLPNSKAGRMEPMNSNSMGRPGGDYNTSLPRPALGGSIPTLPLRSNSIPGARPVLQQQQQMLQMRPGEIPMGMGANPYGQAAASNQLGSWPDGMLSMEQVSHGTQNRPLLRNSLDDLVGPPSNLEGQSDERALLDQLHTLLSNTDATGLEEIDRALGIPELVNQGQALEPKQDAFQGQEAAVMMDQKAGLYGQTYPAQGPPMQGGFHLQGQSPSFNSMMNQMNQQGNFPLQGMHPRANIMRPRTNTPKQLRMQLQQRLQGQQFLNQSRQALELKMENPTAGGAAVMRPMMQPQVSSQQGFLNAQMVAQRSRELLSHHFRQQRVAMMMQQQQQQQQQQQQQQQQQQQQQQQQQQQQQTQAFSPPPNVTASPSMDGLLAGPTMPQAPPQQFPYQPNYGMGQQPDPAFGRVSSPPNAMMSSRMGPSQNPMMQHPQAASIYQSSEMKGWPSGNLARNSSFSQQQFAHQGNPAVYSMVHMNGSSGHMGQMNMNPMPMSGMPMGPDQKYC

[2] = test system: transactivating tegument protein VP16 (Human herpesvirus 1), Gal4-VP16 luciferase reporter; experiment: repression of VP16-driven luciferase reporter – cell-based, luminescence, high throughput, counter-screen for SRC3 inhibitor project (AID 588794; in the data active = inhibition above about 30%); settings: mammalian cells, at 3.6 µM, active compounds read high

| Compound | inhibition [1] | inhibition [2] |
| --- | --- | --- |
| C=CCSc1nc2ccccc2n1C(=O)/C=C/c1cc(OC)c(OC)c(OC)c1 | -6.27% | -10.3% |
| Cc1cc(C(F)(F)F)c(C#N)c(SCC(=O)Nc2nc3ccccc3s2)n1 | 49.7% (active) | 37.2% (active) |
| O=C1N=c2ccccc2=C1c1sc(=O)[nH]c1O | -3.29% | 2.71% |
| COc1cc(C2C(C#N)=C(SC)NC3=C2C(=O)CCC3)ccc1O (centres undefined) | 20.9% | 14.7% |
| COc1ccc(NC(=O)c2ccc(-c3ccccc3)cc2)cc1S(=O)(=O)N1CCOCC1 | 12% | 34.6% (active) |
| O=C(CCc1ccncc1)NC1CCCc2c1cnn2-c1ccc(F)cc1F (centres undefined) | 0.71% | 18.6% |
| C=CCc1cccc(/C=N/NC(=O)C[n+]2ccccc2)c1O | 24.3% | 12.3% |
| CCCC(=O)NC(c1ccc2c(c1)OCO2)c1cc(Cl)c2cccnc2c1O (centres undefined) | 40.7% | 25.3% |
| Cc1ccc(Cl)cc1N(Cc1ccc(C(=O)NCc2cccnc2)cc1)S(=O)(=O)c1ccccc1 | 9.61% | -10.9% |
| CCOc1ccc(/C=C/C(O)=C2/C(=O)NC3(C)CC2c2ccccc2O3)cc1OC (centres undefined) | 25.5% | 39% (active) |
| CC(=O)Nc1ccc(S(=O)(=O)Oc2ccccc2N2CCCCC2)cc1 | -3.48% | 0.67% |
| CCOCc1c(C(=O)NC2=Nc3ccccc3NC(CC)=C2C(=O)OCC)oc2ccccc12 | 1.38% | -11.3% |

From PubChem BioAssay
